Measurements reported in PubChem BioAssay (EPA / NIEHS).
Active and inactive are the calls of the source. The calls were made as follows: active = hit-call score of the fitted dose curve at least 0.9, where 1 is the maximum; inactive = score below 0.9.

What was measured:
[1] = read-out: TIMP metallopeptidase inhibitor 1 (TIMP1), TIMP1 (gene 7076); test: BSK_hDFCGF_TIMP1: BioMAP Diversity Plus: hDFCGF Assay for TIMP metallopeptidase inhibitor 1 (TIMP1) Biomarker Activity (AID 2283062); conditions: primary human foreskin fibroblasts; actives raise or lower the signal
Procedure, shortened: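 Human foreskin fibroblast primary cultures dosed for 24 h; secreted/surface TIMP-1 quantified by ELISA. Bidirectional curve fitting against DMSO baseline; cytotoxicity tracked in parallel cultures by SRB total-protein staining.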

[2] = read-out: Monokine induced gamma interferon (MIG), CXCL9 (gene 4283); test: BSK_hDFCGF_MIG: BioMAP Diversity Plus: hDFCGF Assay for Monokine induced gamma interferon (MIG) Biomarker Activity (AID 2283063); conditions: primary human foreskin fibroblasts; actives raise or lower the signal
Procedure, shortened: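 MIG/CXCL9 measured by ELISA 24 h after dosing primary human skin fibroblasts. Activity fitted in both directions against DMSO controls. Cytotoxicity was checked in parallel cultures by SRB staining read at 560 nm.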

[3] = read-out: Matrix Metallopeptidase 1 (MMP1), MMP1 (gene 4312); test: BSK_hDFCGF_MMP1: BioMAP Diversity Plus: hDFCGF Assay for Matrix Metallopeptidase 1 (MMP1) Biomarker Activity (AID 2283064); conditions: primary human foreskin fibroblasts; actives raise or lower the signal
Procedure, shortened: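 ELISA read-out of MMP1 from human foreskin fibroblasts (primary skin cells), 24 h post-dose. Gain or loss of signal was fitted bidirectionally versus DMSO negative control; cytotoxicity was checked by SRB in parallel cultures.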

[4] = read-out: Vascular cell adhesion molecule 1 (VCAM1), VCAM1 (gene 7412); test: BSK_hDFCGF_VCAM1: BioMAP Diversity Plus: hDFCGF Assay for Vascular cell adhesion molecule 1 (VCAM1) Biomarker Activity (AID 2283065); conditions: primary human foreskin fibroblasts; actives raise or lower the signal
Procedure, shortened: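 Human foreskin fibroblast primary cells dosed with chemical, VCAM-1 measured by ELISA at 24 h. Bidirectional curve fitting relative to DMSO as negative control/baseline.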

[5] = read-out: Plasminogen activator inhibitor-1 (PAI1), SERPINE1 (gene 5054); test: BSK_hDFCGF_PAI1: BioMAP Diversity Plus: hDFCGF Assay for Plasminogen activator inhibitor-1 (PAI1) Biomarker Activity (AID 2283066); conditions: primary human foreskin fibroblasts; actives raise or lower the signal
Procedure, shortened: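 PAI-1 levels in human dermal foreskin fibroblasts were quantified by ELISA 24 h after dosing, with gain or loss analysed against DMSO. Overt cytotoxicity was checked by sulforhodamine B total-protein staining in parallel cultures.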

[6] = read-out: Intercellular Adhesion Molecule 1 (ICAM1), ICAM1 (gene 3383); test: BSK_KF3CT_ICAM1: BioMAP Diversity Plus: KF3CT Assay for Intercellular Adhesion Molecule 1 (ICAM1) Biomarker Activity (AID 2283067); conditions: primary human keratinocytes with fibroblasts; actives raise or lower the signal
Procedure, shortened: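 Human keratinocyte–foreskin fibroblast co-culture was treated for 24 h. Cell-surface ICAM-1 was quantified by ELISA, fitted bidirectionally relative to DMSO. Cytotoxicity was checked in parallel cultures by SRB total-protein staining.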

[7] = read-out: Interferon-gamma inducible Protein 10 (IP10), CXCL10 (gene 3627); test: BSK_KF3CT_IP10: BioMAP Diversity Plus: KF3CT Assay for Interferon-gamma inducible Protein 10 (IP10) Biomarker Activity (AID 2283068); conditions: primary human keratinocytes with fibroblasts; actives raise or lower the signal
Procedure, shortened: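 ELISA read-out of IP-10 after 24 h chemical dosing of human skin primary co-culture (keratinocytes, foreskin fibroblasts). Gain or loss of signal relative to DMSO, bidirectional curve fit.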

[8] = BSK_KF3CT_SRB: Viability Assessment in the BioMAP Diversity Plus: KF3CT Assay (AID 2283069); conditions: primary human keratinocytes with fibroblasts
Procedure, shortened: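 SRB read-out at 560 nm (0.1% stain, TCA-fixed cells) gauges overt cytotoxicity in a human skin keratinocyte–fibroblast co-culture 24 h post-dosing. Signal change was fitted bidirectionally relative to DMSO control.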

[9] = read-out: Interleukin-1 alpha (IL1a), IL1A (gene 3552); test: BSK_KF3CT_IL1a: BioMAP Diversity Plus: KF3CT Assay for Interleukin-1 alpha (IL1a) Biomarker Activity (AID 2283070); conditions: primary human keratinocytes with fibroblasts; actives raise or lower the signal
Procedure, shortened: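 Primary skin co-culture (keratinocytes, foreskin fibroblasts), 24 h exposure; ELISA for IL-1a; bidirectional curve fit vs DMSO.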

[10] = read-out: TIMP metallopeptidase inhibitor 2 (TIMP2), TIMP2 (gene 7077); test: BSK_KF3CT_TIMP2: BioMAP Diversity Plus: KF3CT Assay for TIMP metallopeptidase inhibitor 2 (TIMP2) Biomarker Activity (AID 2283071); conditions: primary human keratinocytes with fibroblasts; actives raise or lower the signal
Procedure, shortened: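 TIMP-2 measured by ELISA at 24 h in human keratinocyte/fibroblast primary co-cultures exposed to chemicals. Both increases and decreases were fitted against DMSO. Parallel cultures were stained with SRB for total protein as an overt-cytotoxicity check.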

[11] = read-out: Transforming growth factor beta 1 (TGFb1), TGFB1 (gene 7040); test: BSK_KF3CT_TGFb1: BioMAP Diversity Plus: KF3CT Assay for Transforming growth factor beta 1 (TGFb1) Biomarker Activity (AID 2283072); conditions: primary human keratinocytes with fibroblasts; actives raise or lower the signal
Procedure, shortened: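 ELISA quantifies TGF-b1 at 24 h post-dose in a primary human skin co-culture of keratinocytes and fibroblasts, with gain or loss judged against DMSO. Parallel SRB total-protein staining flags overt cytotoxicity.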

[12] = read-out: C-C motif chemokine 2 (Homo sapiens) (UniProt P13500); test: BSK_KF3CT_MCP1: BioMAP Diversity Plus: KF3CT Assay for Monocyte Chemoattractant Protein 1 (MCP1/CCL2) Biomarker Activity (AID 2283073); conditions: primary human keratinocytes with fibroblasts; actives raise or lower the signal
Procedure, shortened: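 Human keratinocyte–foreskin fibroblast co-culture; MCP-1 measured by ELISA 24 h after dosing. Bidirectional fit vs DMSO; cytotoxicity tracked by SRB total protein in parallel cultures.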

[13] = read-out: Matrix Metallopeptidase 9 (MMP9), MMP9 (gene 4318); test: BSK_KF3CT_MMP9: BioMAP Diversity Plus: KF3CT Assay for Matrix Metallopeptidase 9 (MMP9) Biomarker Activity (AID 2283074); conditions: primary human keratinocytes with fibroblasts; actives raise or lower the signal
Procedure, shortened: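 ELISA read-out of MMP-9 at 24 h post-dosing in a co-culture of human skin keratinocytes and foreskin fibroblasts. Gain or loss of signal was fitted in both directions against DMSO.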

[14] = read-out: urokinase plasminogen activator (uPA), PLAU (gene 5328); test: BSK_KF3CT_uPA: BioMAP Diversity Plus: KF3CT Assay for urokinase plasminogen activator (uPA) Biomarker Activity (AID 2283075); conditions: primary human keratinocytes with fibroblasts; actives raise or lower the signal
Procedure, shortened: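 Skin co-culture (keratinocytes + foreskin fibroblasts), human primary; 24 h post-dose; uPA by ELISA; gain/loss fit vs DMSO baseline.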

[15] = read-out: CD40, CD40 (gene 958); test: BSK_LPS_CD40: BioMAP Diversity Plus: LPS Assay for CD40 Biomarker Activity (AID 2283076); conditions: primary human HUVEC with PBMC; actives raise or lower the signal
Procedure, shortened: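 HUVEC plus PBMC co-culture stimulated with LPS; CD40 quantified by ELISA 24 h after compound dosing. Fitting was bidirectional relative to DMSO. SRB staining of parallel cultures flagged overt cytotoxicity.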

[16] = read-out: E-selectin (Homo sapiens) (UniProt P16581); test: BSK_LPS_Eselectin: BioMAP Diversity Plus: LPS Assay for Eselectin Biomarker Activity (AID 2283077); conditions: primary human HUVEC with PBMC; actives raise or lower the signal
Procedure, shortened: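 Human umbilical vein endothelial cells co-cultured with PBMC under LPS stimulation; cell-surface E-selectin measured by ELISA 24 h after dosing. Change in either direction versus DMSO, with SRB total-protein staining in parallel cultures for cytotoxicity.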

[17] = read-out: Interleukin-8 (IL8), CXCL8 (gene 3576); test: BSK_LPS_IL8: BioMAP Diversity Plus: LPS Assay for Interleukin-8 (IL8) Biomarker Activity (AID 2283078); conditions: primary human HUVEC with PBMC; actives raise or lower the signal
Procedure, shortened: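 Human umbilical vein endothelial cells co-cultured with PBMC, LPS-stimulated, exposed to compound for 24 h. IL-8 quantified by ELISA; fitted in both directions against DMSO, with SRB total-protein staining of parallel cultures for cytotoxicity.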

[18] = BSK_LPS_SRB: Viability Assessment in the BioMAP Diversity Plus: LPS Assay (AID 2283079); conditions: primary human HUVEC with PBMC;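 also: total protein by sulforhodamine B absorbance as a cytotoxicity measure; measured one day after compound addition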
Procedure, shortened: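 Co-culture of human umbilical vein endothelial cells and PBMC, read 24 h after dosing. Total protein by 0.1% SRB staining after 10% TCA fixation, absorbance at 560 nm; bidirectional fit against DMSO.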

[19] = read-out: Interleukin-1 alpha (IL1a), IL1A (gene 3552); test: BSK_LPS_IL1a: BioMAP Diversity Plus: LPS Assay for Interleukin-1 alpha (IL1a) Biomarker Activity (AID 2283080); conditions: primary human HUVEC with PBMC; actives raise or lower the signal
Procedure, shortened: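 Human umbilical vein endothelial cells co-cultured with PBMC and stimulated with LPS; IL-1a measured by ELISA 24 h after dosing. Bidirectional fitting against DMSO; cytotoxicity checked by SRB staining in parallel cultures.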

[20] = read-out: Monocyte Chemoattractant Protein-1 (MCP1), CCL2 (gene 6347); test: BSK_LPS_MCP1: BioMAP Diversity Plus: LPS Assay for Monocyte Chemoattractant Protein-1 (MCP1) Biomarker Activity (AID 2283081); conditions: primary human HUVEC with PBMC; actives raise or lower the signal
Procedure, shortened: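 Human umbilical vein endothelial cells co-cultured with PBMC, LPS-stimulated; secreted MCP-1 measured by ELISA 24 h after compound addition. Bidirectional curve fitting against DMSO baseline; SRB total-protein staining in parallel cultures for cytotoxicity.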

Measured: outcome

E-selectin (Homo sapiens), sequence (P16581 whole entry, looked up): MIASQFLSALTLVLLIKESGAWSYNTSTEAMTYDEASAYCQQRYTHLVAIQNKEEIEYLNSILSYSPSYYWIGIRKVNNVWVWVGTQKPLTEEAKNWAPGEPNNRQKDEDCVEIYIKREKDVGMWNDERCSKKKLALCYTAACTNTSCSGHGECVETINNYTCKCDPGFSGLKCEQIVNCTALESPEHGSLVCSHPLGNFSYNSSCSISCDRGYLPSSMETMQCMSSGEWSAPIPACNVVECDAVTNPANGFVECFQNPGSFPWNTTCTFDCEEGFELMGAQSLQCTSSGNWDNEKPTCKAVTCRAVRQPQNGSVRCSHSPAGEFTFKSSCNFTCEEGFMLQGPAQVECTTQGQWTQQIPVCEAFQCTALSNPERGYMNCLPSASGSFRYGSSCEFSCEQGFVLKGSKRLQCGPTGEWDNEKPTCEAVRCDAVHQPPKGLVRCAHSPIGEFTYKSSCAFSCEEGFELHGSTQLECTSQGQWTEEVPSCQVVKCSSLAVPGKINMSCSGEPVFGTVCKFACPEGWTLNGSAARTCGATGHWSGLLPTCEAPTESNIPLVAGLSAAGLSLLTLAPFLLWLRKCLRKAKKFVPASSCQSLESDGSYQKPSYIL

CC(=O)OCCOCCOCCOC(C)=O
inactive: all assays above

CCCCOC(=O)CCCCCCCCC(=O)OCCCC
inactive: all assays above

Cc1ccc(N(C)C)cc1
inactive: all assays above

CCCCCCOCCO
inactive: all assays above

CCCCCCCCCCCCCCCC
inactive: all assays above

CC(CO)OC(C)CO (stereo not given) (tested in a mixture with another compound)
inactive: all assays above

COC(=O)c1ccc(O)cc1
inactive: all assays above
